The values below come from PubChem BioAssay (NCATS).

Where “and” joins values, the source holds several entries; their conditions need not be identical. Equal values may be shown once. Results filed as inconclusive are left out. Unmarked numbers belong to inactive results. Calls of active or inactive are those of the source. The call rests on the fitted dose curve; in most records, active means well fitted inhibition curve with a large enough effect; inconclusive means small, poorly fitted or top-dose-only effect; inactive means flat fitted curve, though single readings scatter.
On the % scale 0 is the no-effect control and ±100 the full control effect; potency means the concentration at half of the fitted maximal effect.

In this assay the test system is KB-3-1. In words: Cytotoxic Profiling of Annotated Libraries Using Quantitative High-Throughput Screening (AID 1296008). Further: nearly all actives have a fitted effect of over 60% in size. To be noted: Five cell lines viability, CellTiter-Glo ATP luminescence, 48-72 h; max response: active compounds read low. The source says:
Cell-based phenotypic screening is a commonly used approach to discover biological pathways, novel drug targets, chemical probes and high-quality hit-to-lead molecules. Many hits identified from high-throughput screening campaign are ruled out through a series of follow-up potency, selectivity/specificity, and cytotoxicity assays. Prioritization of molecules with little or no cytotoxicity for a more in-depth downstream evaluation influence the future direction of projects, so cytotoxicity profiling of the screening libraries at early stage is essential for increasing the likelihood of candidate success. […] For the annotated library, we also examined the primary targets and mechanistic pathways regularly associated with cell death. To our knowledge, this is the first study to use high-throughput screening to profile large libraries for cytotoxicity assessment in both normal and cancer cell lines. In summary, the results generated here constitutes a valuable resource for the scientific community and provides insight on identifying cytotoxic compounds with particular mechanisms of action, and prioritizing compounds with suitable cytotoxicity profile for further evaluation.
A pintool (Kalypsys) was used to transfer 23 nL of compound solution to the 1536-well assay plates. After 48 or 72 hr incubation at 37 degree Celsius, 5% CO2 and 95% humidity, 2.5 uL of CellTiter-Glo (Promega) was dispensed into each well using a dispenser (Aspect Automation, St. Paul, MN) with solenoid valves (Lee Valves, Westbrook CT). Plates were left at room temperature for 10 min before imaging the ATP-coupled luminescence using a ViewLux microplate imager (PerkinElmer, Waltham, MA).
Consider `O=C(c1ccc(OCCN2CCCCC2)cc1)c1c(-c2ccc(O)cc2)sc2cc(O)ccc12`, for which the max response is -14.1% and -7.5%.

As to `COC(=O)Nc1nc2ccc(C(=O)c3cccs3)cc2[nH]1`, the Potency was 16.6 nM (active) and 231 nM (active).

For the compound `COc1ccc2[nH]cc(CCNC(C)=O)c2c1`, the max response is 5.26% and 4.62%.

For `C[C@H]1c2cccc(O)c2C(O)=C2C(=O)[C@]3(O)C(O)=C(C(N)=O)C(=O)[C@@H](N(C)C)[C@@H]3[C@@H](O)[C@@H]21`, the max response is 10.8% and -8.7%.

As for `O=c1[nH]cc(F)c(=O)[nH]1`, the max response is 22.7% and -20.8%.

With `CC(C)(C)C(=O)Oc1ccc(S(=O)(=O)Nc2ccccc2C(=O)NCC(=O)O)cc1`, the max response was -8.85% and the compound was called inactive.

As for `CS(=O)(=O)Nc1ccc([N+](=O)[O-])cc1Oc1ccccc1`, the max response was 0.301% and -0.592%.

Consider `CS(=O)(=O)CCNCc1ccc(-c2ccc3ncnc(Nc4ccc(OCc5cccc(F)c5)c(Cl)c4)c3c2)o1`, for which the max response is 0.0192%.

As for `Cc1ccc(-c2cc(C(F)(F)F)nn2-c2ccc(S(N)(=O)=O)cc2)cc1`, the max response is -4.37% and -12.4%; the result was inactive.

With `COc1ccccc1OCC(O)CN1CCN(CC(=O)Nc2c(C)cccc2C)CC1` (stereo not given), the max response was 4.47% and -3.97%.

Turning to `C[C@](N)(Cc1ccc(O)c(O)c1)C(=O)O`, the max response is -5.5% and -5.11%.

As for `CC(C)(Oc1ccc(C2CC2(Cl)Cl)cc1)C(=O)O` (stereo not given), the compound was called inactive.

As to `C[C@@H]1CC(=O)NN=C1c1ccc(NN=C(C#N)C#N)cc1`, the max response is -4.37%.

For `CC12CC3CC(C)(C1)CC(N)(C3)C2`, the max response is 0.442%.

Take `CN(C)c1nc(N(C)C)nc(N(C)C)n1`: the max response was 0.844% and 0.45%.

In the case of `NCCS(=O)(=O)O`, the max response was 9.43%.

For `COc1ccc(CCN(C)CCCC(C#N)(c2ccc(OC)c(OC)c2)C(C)C)cc1OC` (stereo not given), the max response was -13.1% and 17.7%.

On to `CNCCCC12CCC(c3ccccc31)c1ccccc12`, for which the max response was 3.46%.

For the compound `CC(C)NCC(O)c1ccc(O)c(O)c1` (stereo not given), the max response is 0.229%.

For `Cc1cc(C(C)(C)C)c(O)c(C)c1CC1=NCCN1`, the max response is 1.72% and -15.7%.

As for `O=C1Cc2cc(CCN3CCN(c4nsc5ccccc45)CC3)c(Cl)cc2N1`, the max response is 2.45% [middle of 4 runs].

Take `COc1ccc2c(c1)c(CC(=O)O)c(C)n2C(=O)c1ccc(Cl)cc1`: the max response is 0.589% and -8.59%.

Consider `O=C1N(c2ccccc2)c2ccccc2C1(Cc1ccncc1)Cc1ccncc1`, for which the max response was 0.123% and the result was inactive.

With `Clc1ccc2c(c1)C(N1CCNCC1)=Nc1ccccc1O2`, the max response was 6.74% and 1.6%.

Take `Cc1ccccc1N1C(=O)c2cc(S(N)(=O)=O)c(Cl)cc2NC1C` (stereo not given): the max response is 2.47% and -15% and -2.37%.

`CC(C)Cc1ccc(C(C)C(=O)O)cc1` (stereo not given): the max response is 1.49% and -2.93%.

On to `CC#C[C@]1(O)CC[C@H]2[C@@H]3CCC4=CC(=O)CCC4=C3[C@@H](c3ccc(N(C)C)cc3)C[C@@]21C`, for which the max response was -19.9%.

With `CC1(C)O[C@H]2CC(=O)OC[C@]23[C@H]2CC[C@@]4(C)[C@H](c5ccoc5)OC(=O)[C@H]5O[C@]54[C@]2(C)C(=O)C[C@@H]13`, the call was inactive; the max response is -3.61% and 0.55%.

Take `CN1CCC(=C2c3ccccc3C=Cc3ccccc32)CC1`: the max response was 25.1% and -12.3%.

Consider `CCc1cccc2c3c([nH]c12)C(CC)(CC(=O)O)OCC3` (stereo not given), for which the max response is -15.8% and -6.31%.

For the compound `NCCc1cnc[nH]1`, the compound was called inactive and the max response was -8.33%.

In the case of `CN1C(C(=O)Nc2ccccn2)=C(O)c2ccccc2S1(=O)=O`, the max response is -1.54% and -11.4%.

As to `CC1(CN2CCC(n3c(=O)[nH]c4ccccc43)CC2)OCc2ccccc2-n2cccc21` (stereo not given), the max response was -2.15% and -10%.

`COc1ccccc1N1CCN(CC(O)COc2cccc3ccccc23)CC1` (stereo not given): the max response is 9.55%.

For the compound `Cn1ccc2cc3c(cc21)CCN3C(=O)Nc1cccnc1`, the max response was 29.1% and 8.13%.
